Among the data in the supplement of paper PMC8285479 are normalised cell viability values, retold here.

Where a name gives a salt, the structure may show the parent alone. ± gives the standard deviation of the averaged measurements. In all, about 1,900 compounds were measured (“normalised cell viability (NPI; 0 = phenylarsine oxide control, 1 = DMSO control)”: median about 1, lowest 2% from about 0.039 on). Shown is part of a subset that was picked to be rich in the lowest values.

The subject of the test is NCI-H1944. Description: normalised cell viability (NPI; 0 = phenylarsine oxide control, 1 = DMSO control) (fraction of DMSO control); NCI-H1944 is a non-small cell lung cancer line; higher = more viable cells (less compound toxicity). The note with it: 6 days.
Where [1] appears, read: glucocorticoid arm: hydrocortisone 2.75 uM co-treatment, compound 1 µM.
Where [2] appears, read: glucocorticoid arm: hydrocortisone 2.75 uM co-treatment, compound 5 µM.
[3] abbreviates: glucocorticoid arm: hydrocortisone 2.75 uM pre-treated 2 days and continued, compound 1 µM.
[4] abbreviates: glucocorticoid arm: hydrocortisone 2.75 uM pre-treated 2 days and continued, compound 5 µM.
Setting [5] is: glucocorticoid arm: vehicle, compound 1 µM.
[6] abbreviates: glucocorticoid arm: vehicle, compound 5 µM.
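Note: CTB read-out in 384-well plates, triplicate wells, NPI normalised per plate against 1 µM phenylarsine oxide (0) and 0.1% DMSO (1) controls.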

As to `O=C(O)/C(=C\c1c(C(=O)O)[nH]c2cc(Cl)cc(Cl)c12)c1ccccc1`, the normalised cell viability reads like this: under setting [1], 1.02 ± 0.015; under setting [2], 1.06 ± 0.017; under setting [3], 1.017 ± 0.0058; under setting [4], 1.08 ± 0.081; under setting [5], 0.995 ± 0.002; under setting [6], 1.013 ± 0.0058.

Turning to `C/C=C1\NC(=O)[C@H]2CSSCC/C=C/[C@H](CC(=O)N[C@H](C(C)C)C(=O)N2)OC(=O)[C@H](C(C)C)NC1=O` [Romidepsin (FK228, Depsipeptide)], the normalised cell viability under setting [1] worked out at 0.00704 ± 0.0021; the normalised cell viability under setting [2] came out at 0.000455 ± 0.00053; the normalised cell viability under setting [3] amounted to 0.00593 ± 0.0021; the normalised cell viability under setting [4] was 0.000393 ± 0.00068; the normalised cell viability under setting [5] came out at 0.00559 ± 0.0012; the normalised cell viability under setting [6] is 2.1e-05 ± 0.00023.

For the compound `C/C=C1\NC(=O)[C@H]2CSSCC/C=C/[C@H](CC(=O)N[C@H](C(C)C)C(=O)N2)OC(=O)[C@H](C(C)C)NC1=O` [Romidepsin], the normalised cell viability runs as follows: under setting [1], 1.005 ± 0.0092; under setting [2], 1.02 ± 0.011; under setting [3], 1.007 ± 0.0058; under setting [4], 1.02 ± 0.015; under setting [5], 0.9903 ± 0.0045; under setting [6], 0.979 ± 0.019.

As for `C/C=C1\NC(=O)[C@H]2CSSCC/C=C/[C@H](CC(=O)N[C@H](C(C)C)C(=O)N2)OC(=O)[C@H](C(C)C)NC1=O` [Depsipeptide], the normalised cell viability by setting is: under setting [1], 6.37e-05 ± 0.001; under setting [2], 1.05 ± 0.02; under setting [3], 0.00143 ± 0.00036; under setting [4], 1.027 ± 0.0058; under setting [5], 0.00028 ± 0.00044; under setting [6], 1.01.

`O=C(O)C1CCCNC1` (racemic) [(±)-Nipecotic acid]: the normalised cell viability runs as follows: under setting [1], 0.9947 ± 0.005; under setting [2], 1.01 ± 0.014; under setting [3], 1.02 ± 0.059; under setting [4], 1.02 ± 0.021; under setting [5], 1 ± 0.01; under setting [6], 1.013 ± 0.0058.

Turning to `CN(C)CCSSCCNC(=O)C1CCN(C(=O)CSc2ccc(Cl)cc2)CC1`, the normalised cell viability is 1.01 ± 0.01 under setting [1]; 1.04 ± 0.015 under setting [2]; 1.027 ± 0.0058 under setting [3]; 1.05 ± 0.01 under setting [4]; 0.9967 ± 0.0035 under setting [5]; 0.9967 ± 0.0042 under setting [6].

Regarding `N[C@@H](Cc1c[nH]cn1)C(=O)O` [L-Histidine hydrochloride], the normalised cell viability under setting [1] turned out to be 1.017 ± 0.0058; the normalised cell viability under setting [2] stood at 0.996 ± 0.012; the normalised cell viability under setting [3] was determined as 1 ± 0.014; the normalised cell viability under setting [4] came to 1.02 ± 0.01; the normalised cell viability under setting [5] is 0.9973 ± 0.0038; the normalised cell viability under setting [6] came to 0.9973 ± 0.0046.

Turning to `O=C(O)c1ccnc(C(=O)O)c1` [2,4-Pyridinedicarboxylic Acid], the normalised cell viability runs as follows: under setting [1], 1 ± 0.022; under setting [2], 0.999 ± 0.045; under setting [3], 0.996 ± 0.021; under setting [4], 1.01 ± 0.024; under setting [5], 0.996 ± 0.015; under setting [6], 0.999 ± 0.015.

Take `CN=c1nc(-c2ccccc2)n(-c2ccccc2)s1`: the normalised cell viability is 1.003 ± 0.0058 under setting [1]; 1.04 ± 0.031 under setting [2]; 0.832 ± 0.33 under setting [3]; 1.02 ± 0.01 under setting [4]; 1.01 under setting [5]; 1.017 ± 0.0058 under setting [6].

For `O=C1Nc2ccc(I)cc2C1=Cc1cc(Br)c(O)c(Br)c1`, the normalised cell viability is, setting by setting: under setting [1], 1.047 ± 0.0058; under setting [2], 1.113 ± 0.0058; under setting [3], 1.04 ± 0.01; under setting [4], 1.08 ± 0.021; under setting [5], 1.02 ± 0.01; under setting [6], 1.043 ± 0.0058.

In the case of `Cc1nc(N=Nc2cc([N+](=O)[O-])ccc2Cl)c(COP(=O)(O)O)c(C=O)c1O` [MRS 2211 sodium salt hydrate], the normalised cell viability stood at 1.003 ± 0.0061 under setting [1]; 1.023 ± 0.0058 under setting [2]; 0.9933 ± 0.0099 under setting [3]; 0.995 ± 0.036 under setting [4]; 1.01 ± 0.013 under setting [5]; 1.006 ± 0.0075 under setting [6].

`Cc1c2oc3c(C)ccc(C(=O)N[C@@H]4C(=O)N[C@H](C(C)C)C(=O)N5CCC[C@H]5C(=O)N(C)CC(=O)N(C)[C@@H](C(C)C)C(=O)O[C@@H]4C)c3nc-2c(C(=O)N[C@@H]2C(=O)N[C@H](C(C)C)C(=O)N3CCC[C@H]3C(=O)N(C)CC(=O)N(C)[C@@H](C(C)C)C(=O)O[C@@H]2C)c(N)c1=O` [Dactinomycin]: the normalised cell viability is, setting by setting: under setting [1], 0.0161 ± 0.0015; under setting [2], 0.0688 ± 0.0039; under setting [3], 0.0397 ± 0.0056; under setting [4], 0.183 ± 0.016; under setting [5], 0.0046 ± 0.00021; under setting [6], 0.0187 ± 0.0011.

For `COc1cc2c(cc1OC)-c1c/c(=N\c3c(C)cc(C)cc3C)n(C)c(=O)n1CC2` [Trequinsin hydrochloride], the normalised cell viability came to 1.03 ± 0.015 under setting [1]; 1.02 ± 0.022 under setting [2]; 0.908 ± 0.2 under setting [3]; 1.033 ± 0.0058 under setting [4]; 1.023 ± 0.0058 under setting [5]; 1.05 ± 0.035 under setting [6].

With `CC(Cc1ccccc1)Nc1ncnc2c1ncn2C1OC(CO)C(O)C1O` (stereo not drawn) [R(-)-N6-(2-Phenylisopropyl)adenosine], the normalised cell viability reads like this: under setting [1], 0.998 ± 0.002; under setting [2], 1.01 ± 0.018; under setting [3], 0.9997 ± 0.0096; under setting [4], 1.03 ± 0.031; under setting [5], 1.013 ± 0.0058; under setting [6], 1.02 ± 0.017.

With `CC(=O)NC(C(=O)O)C(C)(C)SN=O` (configuration not stated) [S-Nitroso-N-acetylpenicillamine], the normalised cell viability is 0.998 ± 0.014 under setting [1]; 1 ± 0.026 under setting [2]; 1.01 ± 0.011 under setting [3]; 0.987 ± 0.023 under setting [4]; 0.9937 ± 0.0011 under setting [5]; 0.9943 ± 0.0055 under setting [6].

Turning to `O=C1c2c(O)cc(O)cc2O[C@H](c2ccc(O)c(O)c2)[C@H]1O` (racemic) [(±)-Taxifolin], the normalised cell viability came out at 1.01 ± 0.013 under setting [1]; 0.995 ± 0.0078 under setting [2]; 1.02 ± 0.035 under setting [3]; 1.01 ± 0.012 under setting [4]; 1.017 ± 0.0058 under setting [5]; 1.017 ± 0.0058 under setting [6].

Regarding `CO[C@@]12[C@H](COC(N)=O)C3=C(C(=O)C(C)=C(N)C3=O)N1C[C@@H]1N[C@@H]12` [Mitomycin; Mitomycin C], the normalised cell viability runs as follows: under setting [1], 1 ± 0.013; under setting [2], 0.00117 ± 0.0012; under setting [3], 1.017 ± 0.0058; under setting [4], 0.0028 ± 0.00069; under setting [5], 0.9803 ± 0.0055; under setting [6], 0.000408 ± 0.00038.

Consider `O=C1c2c(O)ccc(O)c2C(=O)c2c(NCCNCCO)ccc(NCCNCCO)c21` [Mitoxantrone dihydrochloride], for which the normalised cell viability came out at 0.00888 ± 0.0019 under setting [1]; 0.00352 ± 0.00052 under setting [2]; 0.145 ± 0.013 under setting [3]; 0.155 ± 0.0095 under setting [4]; 0.00324 ± 0.00091 under setting [5]; 0.00617 ± 0.003 under setting [6].

`O=C1c2c(O)ccc(O)c2C(=O)c2c(NCCNCCO)ccc(NCCNCCO)c21` [Mitoxantrone; Mitoxantrone dihydrochloride]: the normalised cell viability is, setting by setting: under setting [1], 0.181 ± 0.0045; under setting [2], 0.00493 ± 0.00072; under setting [3], 0.65 ± 0.012; under setting [4], 0.0166 ± 0.0015; under setting [5], 0.0328 ± 0.004; under setting [6], 0.00403 ± 0.00087.

As for `O=C1c2ccccc2C(=O)c2c(NCCc3ccc(O)cc3)ccc(NCCc3ccc(O)cc3)c21`, the normalised cell viability under setting [1] stood at 1.01 ± 0.012; the normalised cell viability under setting [2] worked out at 1.02 ± 0.038; the normalised cell viability under setting [3] worked out at 1.01 ± 0.012; the normalised cell viability under setting [4] amounted to 1.012 ± 0.0075; the normalised cell viability under setting [5] is 1.01 ± 0.0063; the normalised cell viability under setting [6] was found to be 1.022 ± 0.0098.

Regarding `O=C(NCc1cccc(O)c1)Nc1nc(-c2ccncc2)cs1`, the normalised cell viability under setting [1] stood at 0.994 ± 0.01; the normalised cell viability under setting [2] amounted to 0.978 ± 0.021; the normalised cell viability under setting [3] stood at 1.01 ± 0.014; the normalised cell viability under setting [4] was found to be 0.971 ± 0.035; the normalised cell viability under setting [5] was found to be 0.984 ± 0.0069; the normalised cell viability under setting [6] is 0.816 ± 0.054.

Take `C=C/C(C)=C/[C@@]1(C)SC(=O)C(C)=C1O` [Thiolactomycin]: the normalised cell viability by setting is: under setting [1], 0.992 ± 0.0056; under setting [2], 0.961 ± 0.021; under setting [3], 1 ± 0.026; under setting [4], 0.848 ± 0.23; under setting [5], 0.9883 ± 0.0015; under setting [6], 0.998 ± 0.012.
